Screening results (PubChem BioAssay)
PLK1 PBD inh = qHTS for Inhibitors of PLK1-PDB (polo-like kinase 1 - polo-box domain): Primary Screen | Serine/threonine-protein kinase PLK1 (Homo sapiens), P53350 | Plk1 PBD binding of FITC phosphopeptide, fluorescence polarization | Potency, µM, inactives show max response, negative = inhibition, actives largely listed as inhibitors | 2.8% of 360,000 active | AID 720504, 2013; note: series mostly up to about 57 µM; nearly all actives have a fitted effect of over 65% in size
TrxR1 substrate = qHTS Assay for Substrates of Mammalian Selenoprotein Thioredoxin Reductase 1 (TrxR1): qHTS; Thioredoxin reductase 1, cytoplasmic (Rattus norvegicus), O89049; purified TrxR1 substrate turnover, NADPH consumption readout; Potency, µM (titrated, usually from 114 µM), without a hit: at the highest dose activity change, negative = substrate turnover; 0.01% of 390,000 active; AID 588456, 2011; note: nearly all actives have a fitted effect of over 50% in size
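Rat TrxR1, dispensed at 90 nM, was prereduced with 400 uM NADPH (final) for 5 min at ~22 deg C, then incubated with compound 15 min before 400 uM selenite. A first-read NADPH fluorescence drop versus no-compound background flagged substrates.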
TrxR1 inh = qHTS Assay for Inhibitors of Mammalian Selenoprotein Thioredoxin Reductase 1 (TrxR1): qHTS. Thioredoxin reductase 1, cytoplasmic (Rattus norvegicus), O89049. recombinant rTrxR1, NADPH fluorescence consumption, selenite substrate. Potency, µM (doses to about 114 µM), inactives show at the highest dose activity change, negative = inhibition, actives largely listed as inhibitors. 1% of 390,000 active; note: nearly all actives have a fitted effect of over 65% in size
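Rat TrxR1 (90 nM in the dispensed reagent) was pre-reduced with 400 uM NADPH for 5 min at room temperature, then incubated with compound for 15 min. After 400 uM selenite was added, NADPH fluorescence (Ex 340/Em 450 nm) was followed for 8 min.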
VDR inhibitor = Inhibitors of the vitamin D receptor (VDR): qHTS; Potency, µM, inactives show max response, negative = inhibition, actives largely listed as inhibitors; Vitamin D3 receptor (Homo sapiens), P11473; VDR-SRC2-3 peptide fluorescence polarization, 2 h; AID 504847, 2011; 0.93% of 400,000 active
Target sequence (P11473 whole entry, looked up): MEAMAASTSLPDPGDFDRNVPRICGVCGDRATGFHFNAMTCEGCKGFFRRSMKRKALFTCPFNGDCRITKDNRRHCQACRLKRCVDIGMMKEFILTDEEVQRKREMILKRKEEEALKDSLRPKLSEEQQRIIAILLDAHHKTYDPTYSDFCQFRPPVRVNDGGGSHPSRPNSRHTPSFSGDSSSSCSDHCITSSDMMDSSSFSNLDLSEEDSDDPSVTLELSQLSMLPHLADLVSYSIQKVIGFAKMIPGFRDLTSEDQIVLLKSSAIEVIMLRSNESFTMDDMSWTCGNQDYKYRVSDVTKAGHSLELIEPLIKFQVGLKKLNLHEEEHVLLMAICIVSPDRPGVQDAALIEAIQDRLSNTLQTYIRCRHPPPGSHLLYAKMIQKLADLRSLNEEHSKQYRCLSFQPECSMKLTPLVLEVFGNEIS
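Fluorescence polarization assay measuring small-molecule disruption of VDR binding to the coregulator peptide SRC2-3. Compounds were pin-transferred (23 nl) into the reagent mix and incubated 2 h at room temperature before reading.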
mIDH1 inhibitor = qHTS for Inhibitors of mutant isocitrate dehydrogenase 1 (IDH1): qHTS. Potency, µM (titrated, usually from 76.6 µM), for the others: at the highest dose activity change, negative = inhibition, hits mostly inhibitors. Isocitrate dehydrogenase [NADP] cytoplasmic (Homo sapiens), O75874. IDH1-R132H enzyme, NADPH consumption, diaphorase/resazurin fluorescence. 0.093% of 390,000 active; note: nearly all actives have a fitted effect of over 65% in size
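IDH1-R132H (0.5 ug/mL dispensed) in pH 7.5 Tris buffer was preincubated 30 min with compound, then given a substrate mix of 0.016 mM NADPH and 2 mM alpha-KG for 80 min at room temperature; remaining NADPH was read by diaphorase/resazurin fluorescence.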
Sfp PPTase inh = qHTS Assay for Inhibitors of Bacillus subtilis Sfp phosphopantetheinyl transferase (PPTase). 3.5% of 310,000 active. Biochemical Sfp PPTase activity, qHTS. Potency, µM, inactives show largest response in the series, negative = inhibition, usual class: inhibitors. AID 1490, 2009;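 note: the enzyme is Sfp with the accession as filed and its product quenches rhodamine fluorescence; 0% = enzyme reaction without inhibitor and -100% = no enzyme wells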
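Buffer: 50 mM Hepes-Na pH 7.6, 10 mM MgCl2, 0.01% Nonidet P-40, 0.01% BSA. Enzyme 15 nM, pre-exposed to compound 15 min; substrates then added and fluorescence change tracked over 30 min.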
* marks the source's active call; other numbers are inactive results; [ ] = another dose, or the depositor's remark. Sampled rows, rich in hits. Any-hit rate of the full collection: about 5.2%. Calls come from the whole dose curve; as a rule, active = well fitted curve in the direction sought with a large enough effect; inconclusive = small, poorly fitted or top-dose-only effect, or another doubt; inactive = no such curve, though single readings can be large; an effect the other way counts as inactive or inconclusive. Unless noted, % is set by controls: 0 for no effect and ±100 for the full control effect; potency is the fitted concentration of half-maximal effect.

Screening CCCCCCCCC(=O)NCc1ccc(O)c(OC)c1 returned PLK1 PBD inh -11%, TrxR1 substrate -7%, TrxR1 inh -1%, VDR inhibitor -15%, mIDH1 inhibitor 32% and Sfp PPTase inh 13%.
For CC(C)=CCCC1(C)C=Cc2c(O)c3c(c(CC=C(C)C)c2O1)OC12C(=CC4CC1C(C)(C)OC2(C/C=C(/C)C(=O)O)C4=O)C3=O (stereo not given) the results were VDR inhibitor 2.2µM* and Sfp PPTase inh -88%.
For C=CCN1C(=O)NC(=O)/C(=C/c2cnc(SC)nc2)C1=O the results were PLK1 PBD inh 11µM*, TrxR1 substrate 10%[57.1 µM], TrxR1 inh 14µM*, VDR inhibitor 28µM*, mIDH1 inhibitor 0% and Sfp PPTase inh 32µM*.
COC(/C(C)=C/C=C/C(C)=C/c1coc(C)n1)C(C)C1CC(O)C2(C)OC2C=CC(C)C2CC(CC(=O)O2)CC2OC2C(=O)O1 (stereo not given) was read as PLK1 PBD inh -8%, TrxR1 substrate 1%, TrxR1 inh 10µM*, VDR inhibitor -20% and mIDH1 inhibitor 3%.
`Cc1ccccc1C(=O)NNC(=S)NC(=O)COc1ccccc1` gave PLK1 PBD inh 30µM*, TrxR1 substrate -5%, TrxR1 inh inconclusive, VDR inhibitor inconclusive, mIDH1 inhibitor 7% and Sfp PPTase inh inconclusive.
Screening CCOC(=O)[C@]12Cc3cc(OC)ccc3[C@H]1N(Cc1ccccc1)C(=O)c1cc(F)c(F)cc12 returned PLK1 PBD inh -12%, TrxR1 substrate -7%, TrxR1 inh 8%, VDR inhibitor -7% and mIDH1 inhibitor 6%[38.3 µM].
Screening C[C@@]12CC(c3ccoc3)OC(=O)C1CC[C@@]1(C)C2C2C=C[C@@]1(O)C(=O)O2 (stereo not given in full) returned VDR inhibitor -5% and Sfp PPTase inh 15%.
For COCCNC(=O)Cn1cc(/C=C2\C(=O)NC(=O)N(c3cccc(C)c3C)C2=O)c2ccccc21 the results were PLK1 PBD inh 3.8µM*, TrxR1 substrate -26%[57.1 µM], TrxR1 inh -36%, VDR inhibitor inconclusive, mIDH1 inhibitor 9% and Sfp PPTase inh -27%.
For O=c1cccc2n1CC1CC2CN2CCCCC12 (stereo not given) the results were VDR inhibitor 2% and Sfp PPTase inh 17%.
O=C(NC1CCCCCC1)c1ccc[nH]c1=S was read as PLK1 PBD inh -7%, TrxR1 substrate 8%, TrxR1 inh -20%[57.1 µM], VDR inhibitor inconclusive, mIDH1 inhibitor 5% and Sfp PPTase inh inconclusive.
For CCOc1cccc(N2C(=O)/C(=C/c3ccco3)C(=O)NC2=S)c1 the results were PLK1 PBD inh 12µM*, TrxR1 substrate 1%, TrxR1 inh inconclusive, VDR inhibitor inconclusive, mIDH1 inhibitor 8% and Sfp PPTase inh 35µM*.
For COc1cc(C2c3cc4c(cc3C(O)C3COC(=O)C23)OCO4)cc(OC)c1O (stereo not given) the results were VDR inhibitor 0% and Sfp PPTase inh -9%.
Screening CCn1nc(-c2cccs2)nc2c(=O)n(C)c(=O)nc1-2 returned PLK1 PBD inh -14%, TrxR1 substrate 45µM*, TrxR1 inh inconclusive, VDR inhibitor -4%, mIDH1 inhibitor 11% and Sfp PPTase inh -5%.
CC(C)(O)[C@@H]1C2OC(=O)[C@@H]1[C@]1(O)C[C@H]3O[C@]34C(=O)O[C@H]2[C@]14C (tested in a mixture with another compound) was read as TrxR1 substrate 9%[57.1 µM], TrxR1 inh 19%[57.1 µM] and VDR inhibitor inconclusive.
Screening N#Cc1cc2c(nc1SCC(=O)Nc1ccc(Cl)cc1)C1CCN2CC1 returned PLK1 PBD inh -6%, TrxR1 substrate 9%, TrxR1 inh 5%, VDR inhibitor -2%, mIDH1 inhibitor 7% and Sfp PPTase inh 10%.
For O=C(c1ccc(N2CCCCC2)c([N+](=O)[O-])c1)N1CCC2(CC1)OCCO2 the results were PLK1 PBD inh -5%, TrxR1 substrate 0%[57.1 µM], TrxR1 inh -4%[57.1 µM], VDR inhibitor -19%, mIDH1 inhibitor -3% and Sfp PPTase inh 15%.
O=C(Nc1cccc(F)c1)N1CC2(CCNCC2)C1 was read as VDR inhibitor 40µM* and Sfp PPTase inh inconclusive.
CCOC(=O)CC(SP(=S)(OC)OC)C(=O)OCC (stereo not given) was read as VDR inhibitor 28µM* and Sfp PPTase inh 40µM*.
Screening CC1CC(Cl)CCC1C(=O)OC(C)(C)C (stereo not given) returned VDR inhibitor 16% and Sfp PPTase inh 11%.
For CCN(c1ccc(C(O)(C(=O)OC)C(F)(F)F)cc1)S(=O)(=O)c1ccccc1 (stereo not given) the results were PLK1 PBD inh 27µM*, TrxR1 substrate 0%, TrxR1 inh 2%, VDR inhibitor 3%, mIDH1 inhibitor 5% and Sfp PPTase inh 12%.
Screening Cn1cccc1C(=O)OCC(=O)NCc1cccs1 returned PLK1 PBD inh 0%, TrxR1 substrate 7%[57.1 µM], TrxR1 inh 12%[57.1 µM], VDR inhibitor inconclusive and mIDH1 inhibitor 8%.
`CN(CCc1ccc(Cl)c(Cl)c1)[C@@H]1CCCC[C@@H]1N1CCCC1` gave VDR inhibitor -2% and Sfp PPTase inh 16%.
Cc1cccc(OCCn2cccc2/C=C2/C(=O)NC(=O)N(Cc3ccco3)C2=O)c1 was read as PLK1 PBD inh 1.9µM*, TrxR1 substrate -4%, TrxR1 inh 35µM*, VDR inhibitor 8%, mIDH1 inhibitor -16% and Sfp PPTase inh 56µM*.
Screening CCOc1ccc2nc(N=Nc3c(O)[nH]c(=S)[nH]c3=O)sc2c1 returned PLK1 PBD inh -28%, TrxR1 substrate -10%[57.1 µM], TrxR1 inh -5%[57.1 µM], VDR inhibitor -5%, mIDH1 inhibitor 5% and Sfp PPTase inh 56µM*.
For CCC(=O)OC1(c2ccccc2)C(C)CN(C)CC1C (stereo not given) the results were PLK1 PBD inh 0%, TrxR1 substrate -1%, TrxR1 inh 18%, VDR inhibitor 0%, mIDH1 inhibitor -1% and Sfp PPTase inh -11%.
`COc1ccc(C(=O)O)cc1OC` gave PLK1 PBD inh 0%, TrxR1 substrate 4%, TrxR1 inh 10%, VDR inhibitor 4%, mIDH1 inhibitor -7% and Sfp PPTase inh 5%.
For O=C(Nc1ccccc1)N1CC2(CCN(C(=O)Oc3ccccc3)CC2)C1 the results were VDR inhibitor 5% and Sfp PPTase inh 8%.
